# Test results from PubChem BioAssay AID1159580 (chemical genetic matrix, 2015).
# Hit rate of the full screen: of about 5,500 compounds, about 2,000 (36%) were called active. About 18% were inconclusive and are not listed. Some of the results follow. Values without a mark were called inactive. No stated cut-off is given here; in the data, active means normalized growth mostly below about 0.91 (no sharp cut-off); inconclusive means no clear call, values can overlap the other calls; inactive means mostly above about 0.92.
# Assay: chemical genetic growth profiling, strain panel (AID 1159580);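 further: tested at 20 µM; growth read once vehicle control cultures reached saturation at 30 °C; 1 = growth at the plate median or of vehicle wells; lower values mean less growth of the strain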
# Conditions: growth OD
# [1] = S. cerevisiae deletion strains, locus YAL013W, strain DEP1, hits give low values
# [2] = S. cerevisiae deletion strains, locus YDL101C, strain DUN1, hits give low values
# [3] = S. cerevisiae deletion strains, locus YGR078C, strain PAC10, hits give low values
# [4] = S. cerevisiae deletion strains, locus YHR030C, strain SLT2, hits give low values
# [5] = S. cerevisiae deletion strains, locus YMR263W, strain SAP30, hits give low values
# [6] = S. cerevisiae deletion strains, locus YNL322C, strain KRE1, hits give low values
# [7] = S. cerevisiae deletion strains, locus YPL055C, strain LGE1, hits give low values
smiles,measurement,setting,value
Nc1ccc(-n2nc(C(F)(F)F)cc2C(F)(F)F)cc1,normalized growth,[1],1
same,normalized growth,"S. cerevisiae deletion strains, locus YBR229C, strain ROT2, hits give low values",0.986
same,normalized growth,[2],1
same,normalized growth,"S. cerevisiae deletion strains, locus YDR150W, strain NUM1, hits give low values",0.902
same,normalized growth,"S. cerevisiae deletion strains, locus YEL061C, strain CIN8, hits give low values",0.998
same,normalized growth,[3],1.01
same,normalized growth,"S. cerevisiae deletion strains, locus YGR229C, strain SMI1, hits give low values",0.99
same,normalized growth,[4],0.661 (active)
same,normalized growth,"S. cerevisiae deletion strains, locus YHR087W, strain rtc3, hits give low values",1.01
same,normalized growth,"S. cerevisiae deletion strains, locus YJR043C, strain POL32, hits give low values",0.992
same,normalized growth,"S. cerevisiae deletion strains, locus YJR075W, strain HOC1, hits give low values",0.938
same,normalized growth,"S. cerevisiae deletion strains, locus YLR039C, strain RIC1, hits give low values",0.842
same,normalized growth,"S. cerevisiae deletion strains, locus YLR058C, strain SHM2 (second series), hits give low values",0.975
same,normalized growth,"S. cerevisiae deletion strains, locus YLR085C, strain ARP6, hits give low values",0.603 (active)
same,normalized growth,"S. cerevisiae deletion strains, locus YLR262C, strain YPT6, hits give low values",0.904
same,normalized growth,"S. cerevisiae deletion strains, locus YML094W, strain GIM5, hits give low values",0.975
same,normalized growth,"S. cerevisiae deletion strains, locus YMR219W, strain ESC1, hits give low values",0.986
same,normalized growth,[5],0.963
same,normalized growth,"S. cerevisiae deletion strains, locus YNL153C, strain GIM3, hits give low values",1
same,normalized growth,"S. cerevisiae deletion strains, locus YNL298W, strain CLA4 (second series), hits give low values",0.855
same,normalized growth,[6],0.969
same,normalized growth,"S. cerevisiae deletion strains, locus YNR030W, strain Alg12, hits give low values",0.951
same,normalized growth,"S. cerevisiae deletion strains, locus YOL006C, strain TOP1, hits give low values",0.866
same,normalized growth,[7],0.929
same,normalized growth,"S. cerevisiae deletion strains, locus YPL241C, strain CIN2, hits give low values",0.825 (active)
same,normalized growth,"S. cerevisiae deletion strains, locus YPR135W, strain CTF4, hits give low values",0.694
same,normalized growth,"S. cerevisiae strains, strain wild type, hits give low values",0.974
Oc1ccc2c3c1O[C@H]1c4[nH]c5ccccc5c4C[C@@]4(O)C(C2)N(CC2CC2)CCC314 (some centres not stated),normalized growth,[1],0.989
same,normalized growth,"S. cerevisiae deletion strains, locus YAL040C, strain CLN3, hits give low values",1
same,normalized growth,"S. cerevisiae deletion strains, locus YCL061C, strain MRC1 (second series), hits give low values",1.01
same,normalized growth,"S. cerevisiae deletion strains, locus YDR363W, strain ESC2, hits give low values",1.02
same,normalized growth,"S. cerevisiae deletion strains, locus YER002W, strain NOP16, hits give low values",1.02
same,normalized growth,[3],1.02
same,normalized growth,[5],1.01
same,normalized growth,"S. cerevisiae deletion strains, locus YMR307W, strain GAS1, hits give low values",0.993
same,normalized growth,"S. cerevisiae deletion strains, locus YNL175C, strain NOP13, hits give low values",1.02
same,normalized growth,"S. cerevisiae deletion strains, locus YNL197C, strain WHI3, hits give low values",1
same,normalized growth,"S. cerevisiae deletion strains, locus YNL224C, strain SQS1, hits give low values",1.01
same,normalized growth,[6],0.999
same,normalized growth,"S. cerevisiae deletion strains, locus YOR083W, strain WHI5 (second series), hits give low values",1.01
same,normalized growth,[7],0.987
Fc1ccc(NC(=S)N2CCCN(Cc3ccc(Cl)cc3Cl)CC2)cc1,normalized growth,"S. cerevisiae deletion strains, locus YAR019C, strain CDC15, hits give low values",0.989
same,normalized growth,"S. cerevisiae deletion strains, locus YBL105C, strain PKC1, hits give low values",0.984
same,normalized growth,"S. cerevisiae deletion strains, locus YBR135W, strain CKS1, hits give low values",0.992
same,normalized growth,"S. cerevisiae deletion strains, locus YBR136W, strain MEC1, hits give low values",0.985
same,normalized growth,"S. cerevisiae deletion strains, locus YBR160W, strain CDC28, hits give low values",0.982
same,normalized growth,"S. cerevisiae deletion strains, locus YDL017W, strain CDC7, hits give low values",0.982
same,normalized growth,"S. cerevisiae deletion strains, locus YDL028C, strain MPS1, hits give low values",0.99
same,normalized growth,[2],0.985
same,normalized growth,"S. cerevisiae deletion strains, locus YDL108W, strain KIN28, hits give low values",0.992
same,normalized growth,"S. cerevisiae deletion strains, locus YDL132W, strain cdc53, hits give low values",0.989
same,normalized growth,"S. cerevisiae deletion strains, locus YDL214C, strain PRR2, hits give low values",0.987
same,normalized growth,"S. cerevisiae deletion strains, locus YDR052C, strain DBF4, hits give low values",0.986
same,normalized growth,"S. cerevisiae deletion strains, locus YDR054C, strain cdc34, hits give low values",0.982
same,normalized growth,"S. cerevisiae deletion strains, locus YDR226W, strain ADK1, hits give low values",0.973
same,normalized growth,"S. cerevisiae deletion strains, locus YDR477W, strain SNF1, hits give low values",1
same,normalized growth,"S. cerevisiae deletion strains, locus YER123W, strain YCK3, hits give low values",1.02
same,normalized growth,"S. cerevisiae deletion strains, locus YER133W, strain GLC7, hits give low values",1
same,normalized growth,"S. cerevisiae deletion strains, locus YFL009W, strain cdc4, hits give low values",0.992
same,normalized growth,"S. cerevisiae deletion strains, locus YFL029C, strain CAK1, hits give low values",0.979
same,normalized growth,"S. cerevisiae deletion strains, locus YFR003C, strain YPI1, hits give low values",0.984
same,normalized growth,"S. cerevisiae deletion strains, locus YFR019W, strain FAB1, hits give low values",0.998
same,normalized growth,"S. cerevisiae deletion strains, locus YFR028C, strain CDC14, hits give low values",0.997
same,normalized growth,"S. cerevisiae deletion strains, locus YGR040W, strain KSS1, hits give low values",1.01
same,normalized growth,"S. cerevisiae deletion strains, locus YGR052W, strain FMP48, hits give low values",1.09
same,normalized growth,"S. cerevisiae deletion strains, locus YGR092W, strain DBF2, hits give low values",1.01
same,normalized growth,[4],0.903
same,normalized growth,"S. cerevisiae deletion strains, locus YHR079C, strain IRE1, hits give low values",0.964
same,normalized growth,"S. cerevisiae deletion strains, locus YHR082C, strain KSP1, hits give low values",1.15
same,normalized growth,"S. cerevisiae deletion strains, locus YHR205W, strain SCH9, hits give low values",0.989
same,normalized growth,"S. cerevisiae deletion strains, locus YIL147C, strain SLN1, hits give low values",0.977
same,normalized growth,"S. cerevisiae deletion strains, locus YJL095W, strain BCK1, hits give low values",1.02
same,normalized growth,"S. cerevisiae deletion strains, locus YJL128C, strain PBS2, hits give low values",0.959
same,normalized growth,"S. cerevisiae deletion strains, locus YJL157C, strain FAR1, hits give low values",1.01
same,normalized growth,"S. cerevisiae deletion strains, locus YJR016C, strain ILV3, hits give low values",0.992
same,normalized growth,"S. cerevisiae deletion strains, locus YJR066W, strain TOR1 (second series), hits give low values",0.966
same,normalized growth,"S. cerevisiae deletion strains, locus YJR066W, strain TOR1, hits give low values",1.11
same,normalized growth,"S. cerevisiae deletion strains, locus YKL048C, strain ELM1, hits give low values",0.981
same,normalized growth,"S. cerevisiae deletion strains, locus YKL067W, strain YNK1, hits give low values",0.989
same,normalized growth,"S. cerevisiae deletion strains, locus YKL101W, strain HSL1, hits give low values",0.987
same,normalized growth,"S. cerevisiae deletion strains, locus YKL193C, strain SDS22, hits give low values",0.994
same,normalized growth,"S. cerevisiae deletion strains, locus YKL203C, strain TOR2, hits give low values",1.05
same,normalized growth,"S. cerevisiae deletion strains, locus YLR113W, strain HOG1, hits give low values",0.821 (active)
same,normalized growth,"S. cerevisiae deletion strains, locus YLR133W, strain CKI1, hits give low values",1.01
same,normalized growth,"S. cerevisiae deletion strains, locus YLR403W, strain SFP1, hits give low values",1.01
same,normalized growth,"S. cerevisiae deletion strains, locus YML070W, strain DAK1, hits give low values",1
same,normalized growth,"S. cerevisiae deletion strains, locus YMR001C, strain CDC5, hits give low values",0.992
same,normalized growth,"S. cerevisiae deletion strains, locus YMR205C, strain PFK2 (second series), hits give low values",0.994
same,normalized growth,"S. cerevisiae deletion strains, locus YMR277W, strain FCP1, hits give low values",0.992
same,normalized growth,"S. cerevisiae deletion strains, locus YNL006W, strain LST8, hits give low values",0.987
same,normalized growth,"S. cerevisiae deletion strains, locus YNL020C, strain ARK1, hits give low values",1
same,normalized growth,"S. cerevisiae deletion strains, locus YNL161W, strain CBK1, hits give low values",0.98
same,normalized growth,"S. cerevisiae deletion strains, locus YNL183C, strain NPR1, hits give low values",1.09
same,normalized growth,"S. cerevisiae deletion strains, locus YNL207W, strain RIO2, hits give low values",0.984
same,normalized growth,"S. cerevisiae deletion strains, locus YNL222W, strain SSU72, hits give low values",0.992
same,normalized growth,"S. cerevisiae deletion strains, locus YNL307C, strain MCK1 (second series), hits give low values",1
same,normalized growth,"S. cerevisiae deletion strains, locus YOL078W, strain AVO1, hits give low values",0.996
same,normalized growth,"S. cerevisiae deletion strains, locus YOL136C, strain PFK27, hits give low values",1.01
same,normalized growth,"S. cerevisiae deletion strains, locus YOR061W, strain CKA2, hits give low values",1.01
same,normalized growth,"S. cerevisiae deletion strains, locus YOR119C, strain RIO1, hits give low values",1.08
same,normalized growth,"S. cerevisiae deletion strains, locus YOR231W, strain MKK1, hits give low values",0.985
same,normalized growth,"S. cerevisiae deletion strains, locus YOR329C, strain SCD5, hits give low values",0.986
same,normalized growth,"S. cerevisiae deletion strains, locus YPL031C, strain PHO85, hits give low values",1.02
same,normalized growth,"S. cerevisiae deletion strains, locus YPL153C, strain RAD53, hits give low values",1.02
same,normalized growth,"S. cerevisiae deletion strains, locus YPL204W, strain HRR25, hits give low values",0.982
same,normalized growth,"S. cerevisiae deletion strains, locus YPL209C, strain IPL1, hits give low values",0.983
same,normalized growth,"S. cerevisiae deletion strains, locus YPL256C, strain CLN2, hits give low values",0.888
same,normalized growth,"S. cerevisiae deletion strains, locus YPR025C, strain CCL1, hits give low values",0.987
same,normalized growth,"S. cerevisiae deletion strains, locus YPR106W, strain ISR1, hits give low values",0.99
same,normalized growth,"S. cerevisiae deletion strains, locus YPR111W, strain DBF20, hits give low values",0.975
same,normalized growth,"S. cerevisiae deletion strains, strain NNK1, hits give low values",0.983
same,normalized growth,"S. cerevisiae deletion strains, strain TSCII, hits give low values",0.984
